Data: ChEMBL document CHEMBL1157539, “Thousands of chemical starting points for antimalarial lead identification” (Nature, 2010)

tested on: Plasmodium falciparum; assay: GSK_TCMDC: Inhibition of Plasmodium falciparum 3D7 in whole red blood cells, using parasite LDH activity as an index of growth. Test compounds present at 2uM; format: functional

| SMILES | Inhibition |
| --- | --- |
| O=C(O)C(F)(F)F.c1cc(CN2CCN(c3ccncc3)CC2)cc(-c2ccc(-c3nc4ccccc4[nH]3)cc2)c1 | 100% |
| O=C(Nc1ccc(I)cc1)Nc1ccc(Cn2ncc(N3CCCNCC3)c(Cl)c2=O)cc1.O=C(O)C(F)(F)F | 86% |
| N#Cc1ccc(N(CCOc2ccc(Cl)c(F)c2)Cc2ccccc2C(F)(F)F)cc1C(F)(F)F | 100% |
| COc1cccc(-c2ccc3c(-c4ccc(F)cc4)cnc(N)c3c2)c1.O=CO | 100% |
| COc1ccccc1CN1CCC(NC(=O)c2ccc(-c3cccc(C(F)(F)F)c3)s2)CC1.O=C(O)C(F)(F)F | 85% |
| O=C(Cn1c(CCc2cccc(F)c2F)cc(=O)c2ccccc21)N(Cc1ccc(-c2ccc(C(F)(F)F)cc2)cc1)C1CCN(CCN2CCOCC2)CC1.O=C(O)C(O)C(O)C(=O)O | 100% |
| CCCN(CCC)CCOc1ccc(C(O)(C#CC(O)(c2ccc(OCCN(CCC)CCC)cc2)c2cccc(Cl)c2)c2cccc(Cl)c2)cc1 (stereo unspecified) | 100% |
| N#Cc1cccc(C(=O)Nc2cccc(-c3ccc(C(=O)NCCCN4CCOCC4)cc3)c2)c1 | 96% |
| COc1cccc(OC)c1-c1ccccc1NC(=O)N1CCCc2cc(C)ccc21 | 82% |
| Nc1nc(N)c2c(ccc3c2ccn3Cc2ccccc2)n1 | 96% |
| CCOc1ccc(N(CC)S(=O)(=O)c2cc(Br)cc3c2N(C(=O)C2CC2)CC3)cc1 | 99% |
| O=C(Nc1ccc2c(c1)OCO2)NC1CCN(c2ccnc(NCc3ccc(F)cc3)n2)CC1 | 88% |
| CC(C)(C)c1ccc(NC(=O)c2cccc(CN3CCN(Cc4cccc(O)c4)CC3)c2)cc1.O=C(O)C(F)(F)F | 92% |
| CN1CCCC(CN2CCN(Cc3ccc(-c4ccc(-c5nc6cc(F)ccc6[nH]5)s4)cc3)CC2)C1.O=C(O)C(F)(F)F (stereo unspecified) | 100% |
| CO/C(=C\C=C\c1cc2cc(Cl)c(Cl)cc2[nH]1)C(=O)NCCCN1CCN(Cc2ccccc2)CC1 | 94% |
| Cl.c1ccc(-c2nc3ccccc3[nH]2)c(Nc2ccnc3cc(-c4nccs4)ccc23)c1 | 100% |
| COc1cccc2cc(C(=O)N[C@@H](CC(C)C)C(=O)N[C@H](C=NN(C)C(=O)OC(C)(C)C)Cc3ccccc3)oc12 | 99% |
| Cc1[nH]n(-c2cccc(C(F)(F)F)c2)c(=O)c1-c1ccc(Cl)cc1 | 98% |

| SMILES | Inhibition |
| --- | --- |
| COc1ccc(-c2cc(C(=O)N[C@@H](CC3CCCCC3)C(=O)NC3CCCc4ccccc43)ccc2O)cc1 (stereo partly specified) | 98% |
| N#Cc1cc(C(=O)Nc2ccccc2)c(N)nc1SCC(=O)Nc1ccc(Br)cc1 | 100% |
| Cc1ccccc1NC(=O)NC1CCN(CCCCCNC(=O)/C=C/c2ccc(Cl)c(Cl)c2)CC1 | 100% |
| CC(C)N1CCC(NCc2ccc(-c3ccc(Cl)cc3)cc2)CC1 | 99% |
| Br.N=C(N)Nc1nc(-c2cccc(NC(=O)C(F)(F)F)c2)cs1 | 94% |
| CCn1ccc2c(N3CCCS3(=O)=O)cc(C(=O)N[C@@H](Cc3ccccc3)[C@H](O)CNC(C)(C)CCCC(C)C)cc21 | 97% |
| CCCCOc1c(CCC)cc(Cc2cnc(N)nc2N)cc1CCC.Cl | 97% |
| CCc1cn2c3c(cc(C(=O)N[C@@H](Cc4cccc(Cl)c4)[C@H](O)CNC4CC4)cc13)N(C)S(=O)(=O)CC2.O=CO | 98% |
| Cc1cc(Nc2ccc(C)c(Cl)c2)n2ncnc2n1 | 98% |
| O=C(/C=C/c1ccc(Cl)c(Cl)c1)NCCCCCN1CCC(NC(=O)Nc2cccc(Cl)c2)CC1 | 100% |
| CCOC(=O)c1cc(C(=O)NCCCCN2CCC(c3ccc(CC)cc3OCC)CC2)ccc1-c1ccc(C(F)(F)F)cc1 | 99% |
| NC(=O)COc1cccc2c1CCN(CCN1CCC(NC(=O)c3ccc(-c4ccc(Cl)cc4)cc3)CC1)C2 | 92% |
| Cc1cc(N(C)CCN(C)C)nc(Nc2ccc(Cl)cc2)n1 | 92% |
| Cc1cc(NC(=O)Nc2ccc(Oc3ccccc3)cc2)c2ccccc2n1 | 91% |
| COc1cc(NCC(C)CNCc2cn(Cc3ccccc3)c3ccccc23)nc2ccccc12 (stereo unspecified) | 90% |
| CN1CCN(c2cc(-c3ccncc3)nc(-c3cccnc3)n2)CC1 | 100% |
| COc1ccc(-c2cccc(NC(=O)c3cccc(C#N)c3)c2)cc1CN1CCN(C)CC1.O=C(O)C(F)(F)F | 91% |
| OCCN1CCN(C(=S)NC2CCCCC2)CC1 | 93% |
